Results: PubChem BioAssay (NCATS)
Records with an inconclusive call do not appear. Active and inactive are the calls of the source. Unless noted, calls follow the shape of the dose curve; as a rule, active = well fitted curve in either direction with a large enough effect (not every such curve was filed as active); inconclusive = small, poorly fitted or top-dose-only effect, or another doubt; inactive = flat fitted curve, though single readings scatter.

Experiments:
[1] = target: Lysosomal acid glucosylceramidase (Homo sapiens) (UniProt P04062); assay: Glucocerebrosidase-p2 (AID 348; in the data active = potency below about 10 µM; also: potency is read from the fitted curve at half-maximal effect); conditions: purified GBA, blue fluorogenic substrate, 40 min
Lysosomal acid glucosylceramidase (Homo sapiens), sequence (P04062 whole entry, looked up): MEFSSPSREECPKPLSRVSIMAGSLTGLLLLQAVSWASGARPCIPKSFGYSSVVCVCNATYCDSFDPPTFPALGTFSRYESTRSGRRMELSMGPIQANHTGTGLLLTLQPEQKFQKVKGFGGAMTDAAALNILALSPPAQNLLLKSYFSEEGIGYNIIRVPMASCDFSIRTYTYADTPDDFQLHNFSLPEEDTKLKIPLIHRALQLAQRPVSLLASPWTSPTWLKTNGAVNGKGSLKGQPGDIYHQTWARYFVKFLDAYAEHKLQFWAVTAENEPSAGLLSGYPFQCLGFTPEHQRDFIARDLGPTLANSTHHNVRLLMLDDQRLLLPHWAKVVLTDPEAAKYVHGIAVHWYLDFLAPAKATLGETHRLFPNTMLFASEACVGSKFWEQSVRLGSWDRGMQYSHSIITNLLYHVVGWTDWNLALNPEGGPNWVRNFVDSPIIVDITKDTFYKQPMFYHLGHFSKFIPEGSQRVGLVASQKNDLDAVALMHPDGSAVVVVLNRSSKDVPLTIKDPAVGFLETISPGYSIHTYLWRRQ
Method in brief: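 Normal human glucocerebrosidase (0.2 nM) with blue fluorogenic substrate (80 uM final) in citrate/phosphate pH 5.9 with 10mM sodium taurocholate, 0.01% tween-20; 40 min RT, NaOH/glycine stop; fluorescence Ex 365/Em 440; AC50 from a titration from 0.6 nM upwards.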

[2] = AP1 Signaling Pathway (AID 357); conditions: ME-180 AP-1-bla reporter, EGF-induced, beta-lactamase ratio, 5 h; at 7.69 µM (top of the series) unless noted;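 also: ME-180 reporter cells stimulated with EGF at its EC50 level; % is scaled to controls: 0 for no effect and ±100 for the full control effect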
Method in brief: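 AP-1-bla ME-180 cells, Opti-MEM + 0.5% dialyzed FBS, plated overnight 37 °C. Cpd titration + EC50 EGF, 5 h 37 °C. CCF4 2.5 h RT; ex 405, em 460/530 ratio → %activity, AC50.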

[3] = target: Cytochrome P450 1A2 (Homo sapiens) (UniProt P05177); assay: p450-cyp1a2 (AID 410; calls by dose curve; also: potency is read from the fitted curve at half-maximal effect)
Cytochrome P450 1A2 (Homo sapiens), sequence (P05177 whole entry, looked up): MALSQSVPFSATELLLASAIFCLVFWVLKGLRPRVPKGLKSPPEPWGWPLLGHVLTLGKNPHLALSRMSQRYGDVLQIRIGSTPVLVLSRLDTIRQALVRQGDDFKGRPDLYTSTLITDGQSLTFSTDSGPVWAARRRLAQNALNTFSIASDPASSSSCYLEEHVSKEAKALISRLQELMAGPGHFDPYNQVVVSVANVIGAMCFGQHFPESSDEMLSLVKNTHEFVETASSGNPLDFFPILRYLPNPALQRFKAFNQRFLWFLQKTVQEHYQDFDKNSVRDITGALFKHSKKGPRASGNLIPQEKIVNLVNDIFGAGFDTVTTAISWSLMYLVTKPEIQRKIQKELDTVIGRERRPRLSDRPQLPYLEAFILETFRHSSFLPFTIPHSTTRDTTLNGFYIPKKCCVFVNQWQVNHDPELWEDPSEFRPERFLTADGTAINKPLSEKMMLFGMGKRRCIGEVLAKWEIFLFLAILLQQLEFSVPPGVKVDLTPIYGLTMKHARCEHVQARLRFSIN
Method in brief: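 Luminescent demethylation readout: Luciferin-ME (100uM, equal to Km) turned over by 20nM CYP1A2 for 60 min at room temperature after NADPH regeneration addition, following 10 min compound preincubation. Normalization used 57 uM furafylline as full inhibition.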

[4] = NFAT Signaling Pathway (AID 444); conditions: Jurkat NFAT-bla M1, carbachol, beta-lactamase ratio, 5 h; at 7.69 µM (top of the series) unless noted;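 also: carbachol stimulus at about its EC50 of 1 µM final; % is scaled to controls: 0 for no effect and ±100 for the full control effect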
Method in brief: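 Jurkat cells with NFAT-driven β-lactamase reporter and co-expressed M1 receptor, stimulated with carbachol (final 1 uM, ~EC50), compound titration, 5 h at 37 °C. CCF4 loaded 1 h at RT; 460/530 nm ratio gave %activity and AC50.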

[5] = Stat Signaling Pathway (AID 446); conditions: ME-180 SIE beta-lactamase reporter, IL-6 stimulated, 5 h; at 7.69 µM (top of the series) unless noted;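 also: ME-180 cervical cancer cells given 40 pM IL-6 alongside compound; SIE-controlled beta-lactamase reporter measured as 460/530 nm FRET emission ratio; % is scaled to controls: 0 for no effect and ±100 for the full control effect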
Method in brief: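 FRET read-out (405 nm excitation, 460/530 nm emission) of a beta-lactamase reporter under a STAT-inducible element in ME-180 cervical carcinoma cells. Cells with compound receive 40 pM IL-6 for 5 h. Values are normalised to AC90 stimulation and AC90 JAK-inhibitor controls.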

[6] = target: Glucocorticoid receptor (Homo sapiens) (UniProt P04150); assay: GR-GFP Redistribution (AID 450;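 active = compounds whose dose series gives a full or clear partial fitted curve of increased nuclear translocation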; also: potency is read from the fitted curve at half-maximal effect); conditions: U2OS GR-GFP nuclear translocation, laser cytometry, 2 h
Glucocorticoid receptor (Homo sapiens), sequence (P04150 whole entry, looked up, the tested form may be a part): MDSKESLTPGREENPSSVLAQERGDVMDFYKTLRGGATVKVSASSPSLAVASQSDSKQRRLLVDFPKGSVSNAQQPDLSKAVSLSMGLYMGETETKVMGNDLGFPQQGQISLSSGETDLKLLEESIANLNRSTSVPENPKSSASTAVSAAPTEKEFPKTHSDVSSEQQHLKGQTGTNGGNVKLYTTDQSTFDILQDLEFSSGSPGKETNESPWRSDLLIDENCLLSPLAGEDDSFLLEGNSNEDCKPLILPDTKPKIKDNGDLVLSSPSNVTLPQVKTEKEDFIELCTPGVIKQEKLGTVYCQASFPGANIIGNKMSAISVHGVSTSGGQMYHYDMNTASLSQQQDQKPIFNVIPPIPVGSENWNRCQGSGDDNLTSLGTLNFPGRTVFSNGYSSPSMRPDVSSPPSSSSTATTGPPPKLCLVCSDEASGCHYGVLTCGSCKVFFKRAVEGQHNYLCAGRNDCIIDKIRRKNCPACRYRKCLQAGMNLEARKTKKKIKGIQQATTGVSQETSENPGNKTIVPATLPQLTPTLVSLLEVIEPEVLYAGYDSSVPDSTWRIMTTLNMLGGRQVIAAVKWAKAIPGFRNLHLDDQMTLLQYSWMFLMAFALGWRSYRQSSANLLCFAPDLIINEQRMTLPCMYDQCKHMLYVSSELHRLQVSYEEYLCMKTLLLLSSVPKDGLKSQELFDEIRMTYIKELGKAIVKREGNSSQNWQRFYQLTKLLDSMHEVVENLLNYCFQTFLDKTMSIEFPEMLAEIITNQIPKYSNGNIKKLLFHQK

[7] = target: Glucocorticoid receptor (Homo sapiens) (UniProt P04150); assay: GR-EFC Redistribution (AID 451; calls by dose curve; also: potency is read from the fitted curve at half-maximal effect); conditions: CHO-K1 GR-EFC translocation, beta-gal luminescence, 2 h
Method in brief: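 CHO-K1 cells expressing nuclear EA and GR-ED fragments of b-gal; compounds titrated up to 46 uM final, 2 h at 37 C. GR nuclear translocation read as complemented b-gal luminescence after 1 h RT detection.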

[8] = target: Mitogen-activated protein kinase 10 (Mus musculus) (UniProt Q61831); assay: JNK3 AlphaScreen Assay (AID 530);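 also: kinase came from lysate of stimulated human HepG2 cells; signal reports phosphorylation of biotinylated GST-cJun 1-79 at Ser73 with 10 µM ATP; % is scaled to controls: 0 for no effect and ±100 for the full control effect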
Method in brief: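 Activity was read by AlphaScreen after JNK3-containing HepG2 lysate (cytokine pre-activated) phosphorylated biotinylated GST-cJun with 10 uM ATP at room temperature. Phospho-Ser73 cJun antibody with Protein-A acceptor beads provided detection.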

[9] = target: 3',5'-cyclic-AMP phosphodiesterase 4B (Homo sapiens) (UniProt Q07343); assay: qHTS Assay for Inhibitors of PDE-IV (AID 607; active = well fitted activation curve with a large enough effect in the main read-out, with a control signal flat, not every such curve was filed as active; also: % of control where 0% means no effect)
3',5'-cyclic-AMP phosphodiesterase 4B (Homo sapiens), sequence (Q07343 whole entry, looked up): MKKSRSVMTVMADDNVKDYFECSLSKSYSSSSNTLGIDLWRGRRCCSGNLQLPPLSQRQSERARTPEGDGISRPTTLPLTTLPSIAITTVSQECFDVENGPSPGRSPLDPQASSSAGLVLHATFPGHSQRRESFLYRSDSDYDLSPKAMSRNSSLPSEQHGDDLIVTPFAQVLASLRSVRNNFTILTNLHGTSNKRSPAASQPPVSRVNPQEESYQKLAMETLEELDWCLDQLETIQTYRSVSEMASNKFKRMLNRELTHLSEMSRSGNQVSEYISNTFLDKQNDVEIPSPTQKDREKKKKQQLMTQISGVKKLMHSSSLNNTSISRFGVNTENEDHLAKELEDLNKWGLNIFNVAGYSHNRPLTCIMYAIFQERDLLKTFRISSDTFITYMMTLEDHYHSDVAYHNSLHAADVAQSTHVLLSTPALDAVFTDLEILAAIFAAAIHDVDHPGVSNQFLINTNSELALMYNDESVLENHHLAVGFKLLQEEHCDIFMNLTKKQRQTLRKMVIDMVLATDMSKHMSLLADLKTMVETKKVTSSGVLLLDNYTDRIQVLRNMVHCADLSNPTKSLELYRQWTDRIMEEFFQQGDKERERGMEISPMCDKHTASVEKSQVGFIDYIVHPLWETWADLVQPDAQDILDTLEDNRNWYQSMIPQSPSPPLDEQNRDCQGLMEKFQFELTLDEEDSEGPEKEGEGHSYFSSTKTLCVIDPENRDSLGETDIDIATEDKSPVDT
Method in brief: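 Cell-based read-out of cAMP via a modified cyclic nucleotide-gated channel and membrane potential dye (535/590 nm) in HEK293 cells expressing PDE4 endogenously. Compounds tested up to 22.9 uM final; 100 uM RO 20-1724 reference.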

[10] = qHTS Assay for Identification of Small Molecule Agonists for Hypoxia Response Element Signaling Pathway (AID 914; active = well fitted activation curve with a large enough effect in the signal ratio, with a control signal flat, not every such curve was filed as active; the % refers to the signal ratio; also: potency is read from the fitted curve at half-maximal effect); conditions: ME-180 (cervical carcinoma) HRE-bla reporter, beta-lactamase ratio, CoCl2, 17 h; activation: stronger effect = higher value
Method in brief: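 qHTS titration; ME-180 HRE-bla cells; EC50 CoCl2 co-treatment, 17 h at 37 degrees Celsius; CCF4 dye, ex 405nm, em 460nm and 530nm; %Activity from ratio; AC50.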

[11] = qHTS Assay for Lipid Storage Modulators (AID 1519; calls by dose curve); conditions: Drosophila S3 cells, BODIPY lipid droplet/cell ratio, laser cytometry, cells loaded with oleic acid; for activity change, negative = inhibition: at 57.5 µM (top of the series)
Method in brief: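 Cells seeded at 5,000 per well were treated with compounds over a concentration series and loaded with oleic acid (400 uM, as added). Lipid droplet fluorescence (488 nm excitation, 500-530 nm channel) was read by laser-scanning cytometry and normalized to 20 uM Triacsin C.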

[12] = target: Dual specificity protein kinase CLK4 (Homo sapiens) (UniProt Q9HAZ1); assay: qHTS Assay for Inhibitors of CDC-like Kinase 4 (ADP-FP Assay) (AID 1795; active = well fitted curve in the direction sought with a large enough effect; an effect the other way counts as inactive or inconclusive; also: nearly all actives have a fitted effect of over 60% in size; also: potency is read from the fitted curve at half-maximal effect)
Dual specificity protein kinase CLK4 (Homo sapiens), sequence (Q9HAZ1 whole entry, looked up): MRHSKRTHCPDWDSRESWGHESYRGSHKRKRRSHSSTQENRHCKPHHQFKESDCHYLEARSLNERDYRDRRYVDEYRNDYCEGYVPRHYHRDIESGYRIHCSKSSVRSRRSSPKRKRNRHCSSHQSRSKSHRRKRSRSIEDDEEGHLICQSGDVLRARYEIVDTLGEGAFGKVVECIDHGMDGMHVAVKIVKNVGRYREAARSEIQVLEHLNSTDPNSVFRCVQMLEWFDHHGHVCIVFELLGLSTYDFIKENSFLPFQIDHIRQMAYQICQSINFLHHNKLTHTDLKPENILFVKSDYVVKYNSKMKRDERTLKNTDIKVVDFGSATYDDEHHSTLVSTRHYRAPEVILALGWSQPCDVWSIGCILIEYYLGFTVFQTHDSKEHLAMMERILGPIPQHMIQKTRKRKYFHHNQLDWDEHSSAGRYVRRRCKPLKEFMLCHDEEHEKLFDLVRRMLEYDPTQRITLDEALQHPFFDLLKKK
Method in brief: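 Recombinant Clk4 (6.25 nM) phosphorylated 100 uM RS repeat peptide with 1 uM ATP in 25 mM Tris pH 7.5, 10 mM MgCl2, 0.5 mM EGTA, 2.5 mM DTT, 0.01% Triton X-100 for 1 h. ADP was detected by Transcreener ADP2 competitive fluorescence polarization after 30 min at room temperature.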

[13] = target: Ubiquitin carboxyl-terminal hydrolase 1 (Homo sapiens) (UniProt O94782); assay: Inhibitors of USP1/UAF1: Pilot qHTS (AID 504865; active = well fitted curve in the direction sought with a large enough effect; an effect the other way counts as inactive or inconclusive;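 also: rhodamine fluorescence freed from ubiquitin-rhodamine substrate followed over time; top concentration of the series differs between compounds; % is scaled to controls: 0 for no effect and ±100 for the full control effect; nearly all actives have a fitted effect of over 35% in size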)
Ubiquitin carboxyl-terminal hydrolase 1 (Homo sapiens), sequence (O94782 whole entry, looked up): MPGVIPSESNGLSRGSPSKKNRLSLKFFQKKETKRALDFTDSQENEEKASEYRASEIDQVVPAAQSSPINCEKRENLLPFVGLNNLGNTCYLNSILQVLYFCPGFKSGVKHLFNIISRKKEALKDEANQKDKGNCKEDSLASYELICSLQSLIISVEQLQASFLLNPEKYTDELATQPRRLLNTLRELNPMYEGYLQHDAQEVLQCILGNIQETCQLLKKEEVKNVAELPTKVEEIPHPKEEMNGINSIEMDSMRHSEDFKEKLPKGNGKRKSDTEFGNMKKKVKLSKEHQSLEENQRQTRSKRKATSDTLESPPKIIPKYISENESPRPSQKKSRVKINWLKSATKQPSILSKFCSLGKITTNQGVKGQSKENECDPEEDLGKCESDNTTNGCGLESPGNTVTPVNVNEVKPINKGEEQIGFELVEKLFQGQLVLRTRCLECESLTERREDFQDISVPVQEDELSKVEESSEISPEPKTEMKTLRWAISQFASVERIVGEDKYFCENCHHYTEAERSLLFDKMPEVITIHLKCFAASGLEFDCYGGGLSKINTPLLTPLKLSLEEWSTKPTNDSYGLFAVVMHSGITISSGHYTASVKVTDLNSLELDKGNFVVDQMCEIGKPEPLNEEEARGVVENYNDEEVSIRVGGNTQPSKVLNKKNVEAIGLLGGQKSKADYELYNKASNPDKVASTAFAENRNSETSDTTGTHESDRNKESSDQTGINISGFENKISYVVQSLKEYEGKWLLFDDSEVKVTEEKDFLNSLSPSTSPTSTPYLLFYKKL
Method in brief: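 USP1/UAF1 complex at 1 nM preincubated 15 min at room temperature with compound, then Ub-Rho substrate added at 150 nM final. Fluorescence (480/540 nm) read kinetically in 50 mM HEPES pH 7.8, 0.5 mM EDTA, 1 mM TCEP, 0.1 mg/ml BSA, 0.01% Tween-20.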

[14] = Primary qHTS for small molecule stabilizers of the endoplasmic reticulum resident proteome: Secreted ER Calcium Modulated Protein (SERCaMP) assay (AID 1508630; active = well fitted curve in the direction sought with a large enough effect; an effect the other way counts as inactive or inconclusive; also: % is scaled to controls: 0 for no effect and ±100 for the full control effect)
Method in brief: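 The SH-SY5Y reporter protocol was run at 3 concentrations up to 38.3 uM (primary) or 11 concentrations (follow-up): 16 h compound, 100 nM thapsigargin for 4 h, then extracellular luciferase luminescence.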

[15] = measured here: cell count channel max response
[16] = measured here: lipid channel max response

Row | Structure (SMILES) | Potency [1] | activity change, negative = inhibition [2] | Potency [3] | activity change, negative = inhibition [4] | activity, negative = inhibition [5] | Potency [6] | Potency [7] | outcome [8] | Potency [9] | Potency [10] | activity change, negative = inhibition [11] | max response [11, 15] [%] | max response [11, 16] [%] | Potency [12] | Potency [13] | Potency [14]
1 | CNc1cc(-c2c(C)noc2C)ncn1 | > 11.4 µM (inactive) | 25.4% (inactive) | 5.01 µM (active) | 3.01% (inactive) | 27.1% (inactive) | > 46 µM (inactive) | > 46 µM (inactive) | inactive | inactive | 3.16 µM (active) | 4.96% (inactive) | 25.8 | 27.2 | inactive | inactive | inactive
2 | CN(C)c1ncc2ncc(=O)n(C[C@H]3CCCO3)c2n1 |  | -16.4% (inactive) |  | -6.33% (inactive) | -10.5% (inactive) | > 9.22 µM (inactive) | > 46 µM (inactive) | inactive | inactive |  | 5.33% (inactive) | -7.9 | -4.59 | inactive | inactive | inactive
3 | CNc1ncnc2ccc(-c3ccccc3C)cc12 | > 11.4 µM (inactive) | -4.22% (inactive) |  | 3.06% (inactive) | -3.66% (inactive) | > 46 µM (inactive) | > 46 µM (inactive) | inactive |  |  | -7.2% (inactive) | -12.3 | -15.2 | 8.91 µM (active) | inactive | inactive
